# Inconclusive results are not listed. The source made the active and inactive calls. How the source made its calls, unless noted: active means hit-call score of the fitted dose curve at least 0.9, where 1 is the maximum; inconclusive means response in the unintended direction; inactive means score below 0.9.
# Read-out: Cytochrome P450 (CYP24A1_1), CYP24A1 (gene 1591)
# Test: LTEA_HepaRG_CYP24A1_1: Life Technologies and Expression Analysis (LTEA) Assay for Cytochrome P450 (CYP24A1_1) using HepaRG (AID 2283671; active means hit-call score of the fitted dose curve at least 0.9, where 1 is the maximum; inactive means score below 0.9)
# Conditions: mRNA level, 48 h; actives raise or lower the signal
# Summary of the method: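 HepaRG, 48 h exposure, 8-pt half-log series from 100 uM in 0.5% DMSO, duplicates. Readout: TaqMan qRT-PCR of CYP24A1 mRNA, housekeeping-normalized (ACTB/GAPDH/POLR2A). Bidirectional curve fit vs DMSO baseline.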
row,SMILES,outcome
1,CCCCOCCOCCOCc1cc2c(cc1CCC)OCO2,inactive
2,S=C(S)NCCNC(=S)S.[Mn+2].[S-]C([S-])=NCCN=C([S-])[S-].[Zn+2],inactive
3,COCCO,inactive
4,S=C([S-])NCCNC(=S)[S-].[Mn+2],inactive
5,CN(C)C(=O)Nc1ccc(Cl)c(Cl)c1,inactive
6,N#CSCSc1nc2ccccc2s1,inactive

# Read-out: glucuronosyltransferase (UGT1A1), UGT1A1 (gene 54658)
# Test: CLD_UGT1A1_6hr: CellzDirect (CLD) Gene Expression Assay for glucuronosyltransferase (UGT1A1) at 6 hours (AID 2283672)
# Conditions: not given
# Summary of the method: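 Primary human hepatocytes from two donor preparations, dosed with fresh solutions in 0.2% DMSO, harvested at 6 h. UGT1A1 mRNA measured by qNPA chemiluminescence; induction fitted upward versus DMSO.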
row,SMILES,outcome
1,CCCN(CCC)c1c([N+](=O)[O-])cc(C(F)(F)F)c(N)c1[N+](=O)[O-],inactive
2,CCCCOCCOCCOCc1cc2c(cc1CCC)OCO2,inactive
3,c1ccc(Nc2ccccc2)cc1,inactive
4,S=C(S)NCCNC(=S)S.[Mn+2].[S-]C([S-])=NCCN=C([S-])[S-].[Zn+2],inactive
5,CCN(Cc1c(F)cccc1Cl)c1c([N+](=O)[O-])cc(C(F)(F)F)cc1[N+](=O)[O-],inactive
6,CCOC(=O)C(C)Oc1ccc(Oc2nc3ccc(Cl)cc3o2)cc1 (configuration not stated),inactive
7,CC(C)(c1ccc(O)cc1)c1ccc(O)cc1,inactive
8,CCCN(CCC)C(=O)SCC,inactive
9,CCCCOC(=O)C(C)Oc1ccc(Oc2ccc(C(F)(F)F)cn2)cc1 (configuration not stated),inactive
10,CN(C)C(=O)Nc1ccc(Cl)c(Cl)c1,inactive
11,CCN(CC)C(=O)c1cccc(C)c1,inactive
12,CCCCCOC(=O)COc1cc(N2C(=O)C3=C(CCCC3)C2=O)c(F)cc1Cl,inactive
13,C=CCOC(Cn1ccnc1)c1ccc(Cl)cc1Cl (configuration not stated),inactive
14,CC(C)(C)[C@@H](O)[C@@H](Cc1ccc(Cl)cc1)n1cncn1,inactive
15,CCSC(=O)N(CC(C)C)CC(C)C,inactive
16,CCC(C)OC(=O)N1CCCCC1CCO (configuration not stated),inactive
17,Oc1ccc(C(c2ccc(O)cc2)C(Cl)(Cl)Cl)cc1,inactive
18,COc1c(Cl)ccc(Cl)c1C(=O)O,inactive
19,CCNc1nc(N)nc(Cl)n1,inactive
20,N#CSCSc1nc2ccccc2s1,inactive
21,CSC(=O)c1cccc2nnsc12,inactive
22,c1ccc2[nH]c(-c3cscn3)nc2c1,inactive

# Read-out: xenobiotic metabolism (CYP1A1), CYP1A1 (gene 1543)
# Test: CLD_CYP1A1_24hr: CellzDirect (CLD) Gene Expression Assay for xenobiotic metabolism (CYP1A1) at 24 hours (AID 2283673);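 further: CYP1A1 mRNA level by quantitative nuclease protection with chemiluminescence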
# Conditions: not given
# Summary of the method: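 Primary human hepatocytes dosed daily with fresh solutions in 0.2% DMSO vehicle. mRNA measured at 24 h by quantitative nuclease protection assay with chemiluminescence; gain-of-signal fit versus DMSO, with morphology-based cytotoxicity flags.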
SMILES,AC50,outcome
CCCN(CCC)c1c([N+](=O)[O-])cc(C(F)(F)F)c(N)c1[N+](=O)[O-],3.83 µM (active),–
O=C(O)C1(C(=O)Nc2ccc(Cl)cc2Cl)CC1,–,inactive
CCCCOCCOCCOCc1cc2c(cc1CCC)OCO2,2.56 µM (active),–
c1ccc(Nc2ccccc2)cc1,–,inactive
CCN(Cc1c(F)cccc1Cl)c1c([N+](=O)[O-])cc(C(F)(F)F)cc1[N+](=O)[O-],0.786 µM (active),–
CCOC(=O)C(C)Oc1ccc(Oc2nc3ccc(Cl)cc3o2)cc1 (configuration not stated),–,inactive
CC(C)(c1ccc(O)cc1)c1ccc(O)cc1,–,inactive
CCCN(CCC)C(=O)SCC,–,inactive
S=C([S-])NCCNC(=S)[S-].[Mn+2],–,inactive
CN(C)C(=O)Nc1ccc(Cl)c(Cl)c1,4.24 µM (active),–
CCCCCOC(=O)COc1cc(N2C(=O)C3=C(CCCC3)C2=O)c(F)cc1Cl,–,inactive
C=CCOC(Cn1ccnc1)c1ccc(Cl)cc1Cl (configuration not stated),1.07 µM (active),–
CC(C)(C)[C@@H](O)[C@@H](Cc1ccc(Cl)cc1)n1cncn1,12.1 µM (active),–
Oc1ccc(C(c2ccc(O)cc2)C(Cl)(Cl)Cl)cc1,–,inactive
COc1c(Cl)ccc(Cl)c1C(=O)O,–,inactive
O=C(Nc1ccc([N+](=O)[O-])cc1Cl)c1cc(Cl)ccc1O,7.01 µM (active),–
CCNc1nc(N)nc(Cl)n1,–,inactive
N#CSCSc1nc2ccccc2s1,4.74 µM (active),–
CSC(=O)c1cccc2nnsc12,20 µM (active),–
c1ccc2[nH]c(-c3cscn3)nc2c1,0.226 µM (active),–

# Read-out: ABC Transporter (ABCB11), ABCB11 (gene 8647)
# Test: CLD_ABCB11_6hr: CellzDirect (CLD) Gene Expression Assay for ABC Transporter (ABCB11) at 6 hours (AID 2283675);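 further: hits raise ABCB11 mRNA level so AC50 marks induction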
# Conditions: not given
# Summary of the method: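 Human primary hepatocytes (two donor preparations) given fresh chemical daily at multiple concentrations, vehicle 0.2% DMSO. ABCB11 mRNA induction measured 6 h after dosing by qNPA chemiluminescence versus DMSO; cytotoxicity annotated from morphology.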
row,SMILES,outcome
1,CCCN(CCC)c1c([N+](=O)[O-])cc(C(F)(F)F)c(N)c1[N+](=O)[O-],inactive
2,c1ccc(Nc2ccccc2)cc1,inactive
3,S=C(S)NCCNC(=S)S.[Mn+2].[S-]C([S-])=NCCN=C([S-])[S-].[Zn+2],inactive
4,CCN(Cc1c(F)cccc1Cl)c1c([N+](=O)[O-])cc(C(F)(F)F)cc1[N+](=O)[O-],inactive
5,CCOC(=O)C(C)Oc1ccc(Oc2nc3ccc(Cl)cc3o2)cc1 (configuration not stated),inactive
6,CC(C)(c1ccc(O)cc1)c1ccc(O)cc1,inactive
7,S=C([S-])NCCNC(=S)[S-].[Mn+2],inactive
8,CCCCOC(=O)C(C)Oc1ccc(Oc2ccc(C(F)(F)F)cn2)cc1 (configuration not stated),inactive
9,CN(C)C(=O)Nc1ccc(Cl)c(Cl)c1,inactive
10,CCCOC(=O)c1ccc(C(=O)OCCC)nc1,inactive
11,CCCCCOC(=O)COc1cc(N2C(=O)C3=C(CCCC3)C2=O)c(F)cc1Cl,inactive
12,CCSC(=O)N(CC(C)C)CC(C)C,inactive
13,CCC(C)OC(=O)N1CCCCC1CCO (configuration not stated),inactive
14,Oc1ccc(C(c2ccc(O)cc2)C(Cl)(Cl)Cl)cc1,inactive
15,COc1c(Cl)ccc(Cl)c1C(=O)O,inactive
16,O=C(Nc1ccc([N+](=O)[O-])cc1Cl)c1cc(Cl)ccc1O,inactive
17,CCNc1nc(N)nc(Cl)n1,inactive
18,N#CSCSc1nc2ccccc2s1,inactive
19,CSC(=O)c1cccc2nnsc12,inactive

# From PubChem BioAssay (EPA / NIEHS)
